PubChem BioAssay AID1508602 (The Scripps Research Institute Molecular Screening Center, 2020)
Out of some 650,000 compounds screened, about 6,800 (1%) were called active. The sample holds actives, similar compounds and a random draw of the others, so the mix is not that of the screen. Unmarked numbers belong to inactive results. Cut-off read from the data, not from the text of the source: active = activation above about 4.9%; inactive = the rest.

molecular target: G-protein coupled receptor 151 (Homo sapiens) (UniProt Q8TDV0); assay: activates the human receptor GPR151, primary screen, cell-based, PathHunter beta-arrestin, luminescence (AID 1508602); conditions: PathHunter beta-arrestin GPR151 cells, at 11.2 µM, stronger effect = higher value;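 note: 0% = median of compound wells and 100% = cells with positive control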
Sequence (Q8TDV0 whole entry, looked up): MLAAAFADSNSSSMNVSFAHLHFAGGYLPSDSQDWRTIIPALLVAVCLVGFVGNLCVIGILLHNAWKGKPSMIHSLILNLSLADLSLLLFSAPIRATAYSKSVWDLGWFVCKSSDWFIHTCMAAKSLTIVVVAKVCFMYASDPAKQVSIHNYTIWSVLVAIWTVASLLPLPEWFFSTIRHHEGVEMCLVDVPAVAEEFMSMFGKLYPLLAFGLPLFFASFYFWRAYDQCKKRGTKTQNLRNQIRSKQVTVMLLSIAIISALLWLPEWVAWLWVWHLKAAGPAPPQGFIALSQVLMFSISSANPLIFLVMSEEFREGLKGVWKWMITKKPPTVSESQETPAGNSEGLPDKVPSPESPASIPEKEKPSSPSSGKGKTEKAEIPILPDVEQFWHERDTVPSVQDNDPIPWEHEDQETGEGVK

Question: For `C=CCN1C(=O)NC(=O)/C(=C/c2ccc(O)c(OC)c2)C1=O`, which activation is on record?
Answer: -0.157%

Question: `C=CCOC(=O)C1=C(C)OC(N)=C(C(=O)OCC)C12C(=O)N(CC=C)c1ccccc12` (stereo not given) was tested. Which activation did it give?
Answer: -0.446%

Question: Which activation does the source give for `COc1cc(Br)cc(CN2CC3CC(C2)c2cccc(=O)n2C3)c1O` (stereo not given) here?
Answer: -0.476%

Question: With `CC[n+]1c(/C=C/C=C2\N(C)c3ccccc3C2(C)C)n(-c2ccccc2)c2ccc(Cl)cc21` as the compound, how does the activation read?
Answer: 5.9% (active)

Question: For `Cc1ccc(Cc2nc[nH]c2C)cc1`, which activation is on record?
Answer: 0.705%

Question: `COc1ccccc1N1CCN(C(CNC(=O)Oc2ccccc2)c2cccnc2)CC1` (stereo not given) was tested. Which activation did it give?
Answer: 9.52% (active)

Question: How did the activation turn out when `O=c1cccc2n1CC1CC2CN(Cc2ccc(F)cc2)C1` (stereo not given) was run?
Answer: 1.89%

Question: For `O=C(NCC(c1cccnc1)N1CCN(c2ccccc2)CC1)Oc1ccccc1` (stereo not given), which activation is on record?
Answer: 0.68%

Question: With `CCOC(=O)C1=C(N)OC2=C(C(=O)CCC2)C12C(=O)Nc1ccc(Br)cc12` (stereo not given) as the compound, how does the activation read?
Answer: 9.15% (active)

Question: How did the activation turn out when `COc1cc(NC(=O)CCc2nc(C3=CCN(C)CC3)no2)cc(OC)c1OC` was run?
Answer: -0.399%

Question: For `O=C(Cc1cccs1)N1CCN(Cc2nnnn2-c2ccc(F)cc2)CC1`, which activation is on record?
Answer: 1.07%

Question: With `O=C(O)C1C2CC3CC(C2)CC1(n1ncc(NC2CCCC2)c(Cl)c1=O)C3` (stereo not given) as the compound, how does the activation read?
Answer: 1.35%

Question: With `COc1cc(/C=C2\C(=O)NC(=O)N(c3ccccc3)C2=O)ccc1O` as the compound, how does the activation read?
Answer: 8.77% (active)

Question: `CC(C)c1ccc(NC(=O)c2cc3cccnc3n(Cc3ccc(F)cc3)c2=O)cc1` was tested. Which activation did it give?
Answer: 1.47%

Question: For `COc1ccccc1N1C(=O)NC(=O)/C(=C\c2ccc(Cl)cc2Cl)C1=O`, which activation is on record?
Answer: 0.657%

Question: Which activation does the source give for `COc1ccc(CCNCc2ccc(O)cc2)cc1` here?
Answer: 1.2%

Question: How did the activation turn out when `Cc1cc(Cl)ccc1C(=O)C1CCCN(Cc2ncc[nH]2)C1` (stereo not given) was run?
Answer: -0.596%

Question: How did the activation turn out when `CCOC(=O)C1=C(C)OC(N)=C(C(=O)OC)C12C(=O)Nc1ccc(Br)cc12` (stereo not given) was run?
Answer: -0.299%

Question: Which activation does the source give for `CCOC(=O)C1=C(N)Oc2n[nH]c(C)c2C12C(=O)Nc1ccc(Br)cc12` (stereo not given) here?
Answer: 0.383%

Question: How did the activation turn out when `COc1ccccc1N1CCN(Cc2cccc(O)c2)CC1` was run?
Answer: 0.277%
